# Bioassay records from PubChem BioAssay.
# Choline anaer gr = blocks anaerobic gram-negative growth on choline | Gram-negative bacterium anaerobic choline minimal medium, absorbance growth; active compounds read low | calls only | 55,000 tested, 0.2% active | AID 1963822; call rule not given here
# Active calls of the source: *; i = inactive; + = active, no number. The full list was thinned out, with hits kept by preference.
SMILES,Choline anaer gr
C=CC[C@@]1(O)CC[C@H]2[C@@H]3CCC4=CC(=O)CCC4=C3C=C[C@@]21C,i
CN(N=O)c1ccc(O)c(O)c1,i
O=c1c2ccccc2nc(/C=C/c2c[nH]c3ccccc23)n1-c1ccc(Cl)cc1,i
CN(C)c1ccc(/C=C2\CCCN=C2c2cccnc2)cc1,i
CN1C[C@@H](NS(=O)(=O)N(C)C)C[C@@H]2c3cccc4c3c(cn4C)C[C@H]21,i
CN1C2CCC1CC(OC(c1ccccc1)c1ccccc1N)C2 (stereo not drawn),i
CCOC(=O)Cc1ccc(NC(=O)N2Cc3ccccc3-n3cccc3C2c2ccc(OC)cc2)cc1 (stereo not drawn),i
CN1C2CCC1CC(OC(c1ccccc1)c1ccc(Cl)cc1)C2 (stereo not drawn),+
O=[N+]([O-])C=Cc1ccc2c(c1)OCO2,+
CCOC(=O)c1cc(S(=O)(=O)N2CC3CC(C2)c2cccc(=O)n2C3)cn1C (stereo not drawn),i
